Data reported in PubChem BioAssay (NCATS).
Inconclusive results are not listed. The source made the active and inactive calls. Unless noted, calls come from the whole dose curve; as a rule, active = well fitted curve in the direction sought with a large enough effect; inconclusive = small, poorly fitted or top-dose-only effect, or another doubt; inactive = no such curve, though single readings can be large; an effect the other way counts as inactive or inconclusive.

How the values were obtained:
[1] = target: Voltage-gated inwardly rectifying potassium channel KCNH2 (Homo sapiens) (UniProt Q12809); assay: qHTS Assay for Small Molecule Inhibitors of the Human hERG Channel Activity (AID 588834);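 note: top concentration of the series differs between compounds; lower thallium flux fluorescence means stronger hERG block; nearly all actives have a fitted effect of over 50% in size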
Voltage-gated inwardly rectifying potassium channel KCNH2 (Homo sapiens), sequence (Q12809 whole entry, looked up): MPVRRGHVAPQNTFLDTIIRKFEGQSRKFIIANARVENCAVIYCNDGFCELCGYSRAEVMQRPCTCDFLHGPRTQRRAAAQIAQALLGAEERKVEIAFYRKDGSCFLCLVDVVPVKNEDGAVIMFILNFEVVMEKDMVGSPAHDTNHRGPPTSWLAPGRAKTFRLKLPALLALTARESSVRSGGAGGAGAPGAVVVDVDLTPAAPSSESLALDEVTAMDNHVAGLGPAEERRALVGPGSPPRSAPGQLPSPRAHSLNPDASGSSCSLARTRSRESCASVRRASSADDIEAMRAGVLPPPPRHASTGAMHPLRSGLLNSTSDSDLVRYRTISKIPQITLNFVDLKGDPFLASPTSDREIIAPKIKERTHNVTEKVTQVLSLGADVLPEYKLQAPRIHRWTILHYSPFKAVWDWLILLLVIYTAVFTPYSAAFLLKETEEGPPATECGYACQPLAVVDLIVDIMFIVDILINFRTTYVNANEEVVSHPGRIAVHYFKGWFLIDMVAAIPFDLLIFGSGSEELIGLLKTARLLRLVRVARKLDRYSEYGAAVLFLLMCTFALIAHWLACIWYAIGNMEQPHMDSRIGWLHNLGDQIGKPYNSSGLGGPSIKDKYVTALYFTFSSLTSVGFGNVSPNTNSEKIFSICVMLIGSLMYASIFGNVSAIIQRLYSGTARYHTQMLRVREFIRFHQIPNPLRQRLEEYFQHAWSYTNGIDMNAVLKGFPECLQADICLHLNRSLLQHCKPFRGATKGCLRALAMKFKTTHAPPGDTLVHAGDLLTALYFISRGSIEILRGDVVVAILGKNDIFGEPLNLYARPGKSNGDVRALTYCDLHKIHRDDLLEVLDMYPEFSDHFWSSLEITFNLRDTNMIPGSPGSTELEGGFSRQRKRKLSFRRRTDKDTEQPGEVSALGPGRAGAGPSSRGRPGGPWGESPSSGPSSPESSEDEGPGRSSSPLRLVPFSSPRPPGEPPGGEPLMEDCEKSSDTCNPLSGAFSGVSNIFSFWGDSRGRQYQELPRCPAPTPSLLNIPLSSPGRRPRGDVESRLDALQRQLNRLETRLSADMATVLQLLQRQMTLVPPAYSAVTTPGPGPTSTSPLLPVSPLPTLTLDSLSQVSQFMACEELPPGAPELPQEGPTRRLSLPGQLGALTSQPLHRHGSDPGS
Method in brief: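 Thallium serves as surrogate for K+ influx through BacMam-delivered hERG in U2OS cells. Compounds are added for about 10 minutes after dye loading; stimulation buffer then starts flux, monitored kinetically on FDSS.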

[2] = target: Luciferin 4-monooxygenase (Photinus pyralis) (UniProt P08659); assay: Biochemical firefly luciferase enzyme assay for NPC (AID 624030);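 note: purified P. pyralis luciferase at 10 nM with luciferin and ATP substrate; series mostly up to about 59 µM; nearly all actives have a fitted effect of over 70% in size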
Luciferin 4-monooxygenase (Photinus pyralis), sequence (P08659 whole entry, looked up): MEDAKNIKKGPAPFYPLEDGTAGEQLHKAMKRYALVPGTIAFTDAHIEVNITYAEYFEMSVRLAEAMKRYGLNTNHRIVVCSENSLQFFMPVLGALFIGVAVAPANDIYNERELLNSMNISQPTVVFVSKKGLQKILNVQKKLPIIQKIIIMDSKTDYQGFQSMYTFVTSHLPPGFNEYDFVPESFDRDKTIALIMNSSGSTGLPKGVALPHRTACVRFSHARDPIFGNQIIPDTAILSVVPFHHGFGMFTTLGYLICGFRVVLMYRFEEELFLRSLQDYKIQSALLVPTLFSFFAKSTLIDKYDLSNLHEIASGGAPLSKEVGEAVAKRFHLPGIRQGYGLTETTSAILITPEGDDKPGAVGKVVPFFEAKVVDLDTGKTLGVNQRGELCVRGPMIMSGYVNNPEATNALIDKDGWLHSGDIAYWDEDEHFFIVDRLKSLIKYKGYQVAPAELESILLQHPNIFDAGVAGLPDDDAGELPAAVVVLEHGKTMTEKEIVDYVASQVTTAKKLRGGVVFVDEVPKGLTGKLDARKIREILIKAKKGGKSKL
Method in brief: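 Direct inhibition of firefly luciferase enzyme (10 nM final, 50 mM Tris Acetate) assessed by luminescence within 5 minutes. Percent activity scaled between DMSO and PTC124 positive control, with concentration-effect curves classified by fit quality and response.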

[3] = S16 Schwann cell viability assay (CellTiter-Glo assay) (AID 624031);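 note: cellular ATP luminescence as a viability measure; series mostly up to about 58 µM; nearly all actives have a fitted effect of over 70% in size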
Method in brief: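 Native S16 rat Schwann cells in DMEM/10% FBS without phenol red were incubated overnight, then exposed to compounds for 24 h at 37 °C/5% CO2. Viability was read as ATP luminescence (CellTiter-Glo), normalized to no-cell wells and DMSO (0%).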

[4] = S16 Schwann cell PMP22 intronic element firefly luciferase assay (AID 624032); note: nearly all actives have a fitted effect of over 30% in size; note: potency is the fitted concentration of half-maximal effect
Method in brief: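 Luciferase reporter of PMP22 intronic-element expression in stably transfected S16 rat Schwann cells, read by ONE-Glo luminescence after 24 h compound exposure at 37 C. Activity scaled between DMSO (0%) and positive-control PTC124; concentration-effect curves quality-classified.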

[5] = S16 Schwann cell PMP22 intronic element beta-lactamase assay (AID 624044; calls by dose curve; note: nearly all actives have a fitted effect of over 15% in size)
Method in brief: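 Beta-lactamase reporter under a PMP22 intronic regulatory element in stable S16 rat Schwann cells; 24 h compound exposure. 460 nm blue signal normalized between DMSO (0%) and potassium clavulanate, with 535 nm FRET tracking viability; curves classed by r2 and response.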

[6] = qHTS of Trypanosoma Brucei Inhibitors: LOPAC Validation (AID 624147)
Method in brief: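 TbPYK + substrate in 50 mM TEA pH 7.2, 100 mM KCl, 10 mM MgCl2, 0.05% BSA, 0.01% Tween-20; cpd pinned; ADP 130 uM final; 45 min RT; Kinase-Glo Plus 10 min; luminescence endpoint.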

[7] = target: Glucagon-like peptide 1 receptor (Homo sapiens) (UniProt P43220); assay: qHTS of GLP-1 Receptor Agonists: LOPAC Validation (AID 624148);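 note: luminescence from a luciferase reporter switched on by cAMP; higher luminescence signal means agonism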
Glucagon-like peptide 1 receptor (Homo sapiens), sequence (P43220 whole entry, looked up): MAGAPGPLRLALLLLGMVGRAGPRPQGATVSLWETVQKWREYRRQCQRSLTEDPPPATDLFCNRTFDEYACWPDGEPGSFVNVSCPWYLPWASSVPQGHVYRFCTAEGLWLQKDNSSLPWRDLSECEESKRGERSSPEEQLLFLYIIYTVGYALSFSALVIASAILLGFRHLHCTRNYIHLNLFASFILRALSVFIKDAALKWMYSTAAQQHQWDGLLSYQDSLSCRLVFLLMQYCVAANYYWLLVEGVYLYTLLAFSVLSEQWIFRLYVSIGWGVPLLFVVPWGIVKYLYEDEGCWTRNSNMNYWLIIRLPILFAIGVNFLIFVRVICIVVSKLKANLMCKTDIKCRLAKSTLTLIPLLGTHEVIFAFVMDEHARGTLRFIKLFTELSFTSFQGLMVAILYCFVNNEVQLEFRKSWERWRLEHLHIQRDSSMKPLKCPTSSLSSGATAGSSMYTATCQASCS
Method in brief: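 Agonism scored as increased luciferase luminescence driven by cAMP in HEK293 clones carrying GLP-1R. Cells settled 12 hours, received compound for 4-6 hr at 37 deg C, 5% CO2, and were read after 12 min detection reagent at RT.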

[8] = qHTS of Nrf2 Activators: LOPAC Validation (AID 624149)
Method in brief: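 AREc32_Fluc cells, 1000/well, OPTI-MEM + 5% FBS, o/n 37 deg C 5% CO2; compound pin-transfer, 24 hr 37 deg C; Steady-Glo 30 min RT, luminescence read.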

[9] = HTS Assay for Allosteric Antagonists of the Human D2 Dopamine Receptor: Hit Validation in HTRF (AID 624455)
Method in brief: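 HTRF read-out; cells stably expressing D1 receptor; hits scored for inhibition of D1-mediated response. Primary screen: calcium flux, force-coupled inducible Hek293 Trex D2 line, antagonism vs EC80 dopamine.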

Measured: Potency

Cn1sc(Cl)cc1=O
inactive: [1] | [2] | [3] | [4] | [5]

C=CCN1CCC23c4c5ccc(O)c4O[C@H]2C(=O)CC[C@@]3(O)C1C5 (some centres undefined)
inactive: [1] | [2] | [3] | [6] | [7] | [8] | [9]

O=[N+]([O-])c1cc(I)c(O)c(I)c1
inactive: [1] | [3] | [4]

CCCCNCC(O)c1ccc(O)cc1 (centres undefined)
active: [4] 1.81 µM
inactive: [1] | [3]

CCCC(=O)OC(C(Cl)(Cl)Cl)P(=O)(OC)OC (centres undefined)
inactive: [1] | [2] | [3] | [4] | [5]

COC([CH2][Hg])CNC(=O)c1ccccc1OCC(=O)O (centres undefined)
inactive: [1] | [3]

Clc1ccc(C2(Cn3cncn3)OCCO2)c(Cl)c1
inactive: [1] | [2] | [3] | [5]

CCCCCCCCCC(=O)O[C@H]1CC[C@H]2[C@@H]3CCC4=CC(=O)CC[C@]4(C)[C@H]3CC[C@]12C
inactive: [1] | [2] | [3] | [5]

O=P(O)(O)C(Cl)(Cl)P(=O)(O)O
inactive: [1] | [2] | [3] | [4] | [5]

CCON=O
inactive: [1] | [2] | [3] | [4] | [5]

CCOc1ccc2c3c1O[C@H]1[C@@H](O)C=C[C@H]4[C@@H](C2)N(C)CC[C@@]341
inactive: [1] | [3]
active: [4] 16.1 µM

O=C(CCl)c1ccc(Oc2ccc(C(=O)CCl)cc2)cc1
inactive: [1] | [3] | [4] | [5]

CCC1(c2ccccc2)C(=O)NC(=O)N(C(=O)c2ccccc2)C1=O (centres undefined)
inactive: [1] | [2] | [3] | [5]
